According to the supplement of paper PMC6555819:

Key:
Assay in all cases: PBM binding z-score (relative to random genomic background probes); higher = stronger binding; sequences stand for … in GC…GCGATTGACAGCGTAGAATGAAGG
[1] = tested on: RARb homodimer (NR concentration 270 nM)
Outline: (§1)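 Binding buffer was PBS pH 7.4 with 2% milk, 0.02% Triton X-100, 1 mM DTT, 0.2 mg/mL BSA and 0.4 mg/ml salmon testes DNA. In it, ligand-free nuclear receptor dimers were incubated 1 h on custom Agilent 4×180K protein-binding microarrays carrying double-stranded probes. Antibodies against each partner (one per run) detected binding, and z-scores were calculated against random background probes after regression normalization of scanned fluorescence.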

[2] = tested on: RARg:RXRa (NR concentration 270 nM, RXRa partner concentration 90 nM)
Outline: as §1

[3] = tested on: RARg homodimer (NR concentration 270 nM)
Outline: as §1

[4] = tested on: RXRa DBDmut IVT, anti-RXR (DBD mutation: RXRa K156A/R161A, NR concentration 90 nM)
Outline: as §1

[5] = tested on: RXRa homodimer (NR concentration 180 nM)
Outline: as §1

[6] = tested on: THRa:RXRa (NR concentration 90 nM, RXRa partner concentration 90 nM)
Outline: as §1

[7] = tested on: THRa homodimer (NR concentration 90 nM)
Outline: as §1

[8] = tested on: VDR homodimer (NR concentration 270 nM)
Outline: as §1

Sequence	PBM binding z-score [1]	PBM binding z-score [2]	PBM binding z-score [3]	PBM binding z-score [4]	PBM binding z-score [5]	PBM binding z-score [6]	PBM binding z-score [7]	PBM binding z-score [8]
ATATGTCGGTTAGCTGGGGTCATTCAGACTAGGC	3.58	3.65	2.68	1.59	5.28	4.56	3.31	4.56
TCTAGCAGGCCAGAGGGACACTCAAGAGGTACGG	0.146	-0.0485	0.179	-0.19	0.112	-0.54	-0.905	-0.834
CCGACTGGGGCAAAGGTTACCATACTCAGTACGA	2.22	3.52	1.78	0.712	3.67	1.78	-0.211	-0.204
ATCTCTAGGTACAGATAGTTCAGTGAATGCAAAT	0.913	0.74	0.847	1.17	0.198	0.432	0.0409	1.65
TCGAGTAGGTTAGTCGGGGCATTCATCCAACATA	0.534	-0.0149	0.214	0.518	0.053	1.19	0.047	0.435
TAGCCTAGGCCAGATCGGGCCAGTATACGCTATA	-0.577	-0.451	-0.0912	-1.32	-0.625	0.522	-0.893	-0.924
ACTTACGGGTCAACGAGGTTTTAGCACGCGTATA	3.37	5.26	4.9	2.16	5.5	3.46	0.678	1.84
AGTCAAAGCTCATCTAGGTAACGTAAGATATGCT	-0.617	0.0208	0.207	-0.43	0.198	0.467	-0.333	-0.256
TCTTGTAGATCAAAGGTTAAGAGAGCCGAAGCCT	1.45	1.84	0.766	0.28	3.32	1.18	-0.582	-0.415
ATCTCTAGGTAAGACTCAGTCCAGTGAAGAACGC	0.112	0.208	0.132	0.459	0.144	0.31	0.282	0.336
ACTCAAAGTTCACTAGGTAACGTAAGATTCAGCT	3.65	4.84	5.79	4.63	3.51	2.22	0.585	4.45
ATCTCTAGGTAAAAGTTCAGTAAATCCCGAGGAT	2.41	1.83	1.94	0.937	1.61	1.38	0.269	2.01
GGAAGGAGGGCAAGTTGATAGCAGAGTTTGATGG	2.04	1.51	1.88	0.971	0.655	1.08	1.12	2
TCTTGTAGATCAACAGGAGGTTAAGGAAGATCGA	0.564	0.698	0.308	0.0925	0.861	0.777	-0.373	-0.358
CCTACTGGGCCAAGAAGGTCATTGATGCCGATAA	3.17	2.94	2.39	0.188	2.9	2.33	0.355	2.38
TTACCAAGGTGAGCTGAGGGCGTTGATCCAACTC	0.362	-0.0631	-0.0832	-0.14	0.126	3.36	0.287	0.247
CCTATTAGTTGACCATAAGGGCAAACGAAGCTCG	1.93	1.48	1.31	0.782	0.751	1.72	1.08	1.01
TAGCCTAGGTCATTGGGCCAGTAGAGTACGCATC	3.11	3.83	4.04	1.34	2.79	2.88	0.722	1.3
TCTATTAGTTGATTAGGGCAACAGAAACAGCGGA	0.664	0.691	0.686	0.926	0.691	0.607	0.289	0.253
CCGAGTAGGTTGTGGGGCATTCAGGCAACGGTGA	0.739	-0.398	-0.497	-0.201	-0.326	0.119	0.578	0.435
GCTATTAGTTGAAAGGGAAACCGAATGATTCTCG	-0.448	-0.0918	0.0889	0.797	-0.215	-0.127	-0.399	0.461
CGAACTAGGTCAAGGTCAAAGTCGGTTTGTGCCA	4.96	5.97	6.77	3.12	5.78	4.11	3.7	4.23
TCTTGTAGATCCGCAGGTTAAGAAAGCTGGCCAA	-0.00283	-0.252	-0.631	0.638	0.152	0.0319	-0.513	-0.38
CGAACTAGGTCATTTACAGGACAGTGAATAGTAA	2.66	4.82	4.09	2.58	2.38	2.89	0.896	1.75
TCTTATAGATCAGCAGGTTAAGAAAGCTGGCCAA	-0.092	0.0544	-0.0955	0.704	0.376	0.0186	-0.656	-0.144
TGAATGAGGTTATACGATCAGGGAACGTTGCAAA	0.016	1.31	1.01	0.956	2.06	1.8	0.24	0.274
CCGACTGGGGCAAAAAGGTTACCATACCATCCGG	2.34	1.8	1.6	-0.333	1.7	1.21	0.0277	0.374
CCTCTGAGGACAGAAGGTCAGAGCTGTCCGCTTT	3.74	3.76	3.58	1.08	2	3.4	1.58	0.647
TCATATAGTTAAACAGGTGAAAGTCCGTAAGTTA	0.84	0.464	0.347	1.57	1.04	0.679	0.485	0.667
